Data as given in PubChem BioAssay (NCATS).
Results filed as inconclusive are left out. Activity calls are given as the source filed them. Unless noted, calls come from the whole dose curve; as a rule, active = well fitted curve in the direction sought with a large enough effect; inconclusive = small, poorly fitted or top-dose-only effect, or another doubt; inactive = no such curve, though single readings can be large; an effect the other way counts as inactive or inconclusive.

Assays:
[1] = target: DNA dC->dU-editing enzyme APOBEC-3G (Homo sapiens) (UniProt Q9HC16); assay: qHTS for inhibitors of Vif-A3G interactions: Validation (AID 588379); settings: Vif-A3G protein interaction assay; series mostly up to 46.1 µM; note: 0% is about no effect
Summary of the method: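 HeLa cells stably expressing Vif and A3G-eYFP, 700 cells/well, incubated overnight at 37 deg C, then exposed to compound overnight at 37 deg C. Inhibition of Vif-mediated degradation read as increased yellow fluorescence (Ex 488/Em 500-530) by laser-scanning cytometry.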

[2] = system: Zika virus NS2B-NS3 protease; assay: Primary screen GU AMC qHTS for Zika virus inhibitors (AID 1347154); settings: Zika NS2B-NS3 unlinked protease, AMC fluorogenic substrate; series mostly up to 54.1 µM;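 note: 0% = no-inhibitor control and -100% = no-enzyme control; nearly all actives have a fitted effect of over 70% in size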
Summary of the method: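 Unlinked Zika NS2B hydrophilic domain–NS3 protease complex at 25 nM in 10 mM Tris-HCl pH 8.0, 0.01% Tween 20, with an AMC peptide substrate. Fluorescence change (340/450 nm) over 15 min at room temperature, normalized to controls, fitted to 4-parameter Hill.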

[3] = target: Rap guanine nucleotide exchange factor 3 (Homo sapiens) (UniProt O95398); assay: Confirmatory qHTS for antagonist of cAMP-regulated guanine nucleotide exchange factor 3 (EPAC1) (AID 1645880); settings: EPAC1 Rap1B-BODIPY-GDP exchange, fluorescence; series mostly up to 115 µM;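 note: plate controls were DMSO only for no effect and full effect of the ATA control for full effect; nearly all actives have a fitted effect of over 55% in size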
Summary of the method: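 Nucleotide exchange uses 100 nM EPAC1, 250 nM RAP1B-BODIPY-GDP and 50 uM GDP, with compounds in a concentration-titration series. After 5 min at room temperature, fluorescence (480 nm ex/540 nm em) is read every 5 min for 30 min. Data are normalized to control ATA and DMSO.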

[4] = target: Rap guanine nucleotide exchange factor 3 (Homo sapiens) (UniProt O95398); assay: Confirmatory qHTS for agonist of cAMP-regulated guanine nucleotide exchange factor 3 (EPAC1) (AID 1645881); settings: EPAC1 Rap1B BODIPY-GDP exchange fluorescence, 100% = cAMP control response; series mostly up to 154 µM;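 note: EPAC1 catalysed release of BODIPY-GDP from Rap1B seen as fluorescence loss; nearly all actives have a fitted effect of over 75% in size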
[5] = target: Rap guanine nucleotide exchange factor 4 (Homo sapiens) (UniProt Q8WZA2); assay: Confirmatory qHTS for agonist of cAMP-regulated guanine nucleotide exchange factor 4 (EPAC2) (AID 1645884); settings: EPAC2 GEF activity, Rap1B-BODIPY-GDP fluorescence, percent relative to cAMP agonist control; series mostly up to 154 µM;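 note: nucleotide exchange releases bodipy-GDP from Rap1 and this lowers its fluorescence; % is set by controls: 0 for no effect and ±100 for the full control effect; nearly all actives have a fitted effect of over 65% in size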
[6] = target: Rap guanine nucleotide exchange factor 4 (Homo sapiens) (UniProt Q8WZA2); assay: Confirmatory qHTS for antagonist of cAMP-regulated guanine nucleotide exchange factor 4 (EPAC2) (AID 1645885); settings: EPAC2 Rap1B-BODIPY-GDP exchange fluorescence, biochemical; series mostly up to 114 µM; note: % is set by controls: 0 for no effect and ±100 for the full control effect; nearly all actives have a fitted effect of over 25% in size
[7] = target: DNA repair nuclease/redox regulator APEX1 (Homo sapiens) (UniProt P27695); assay: qHTS Validation Assay for Inhibitors of the Human Apurinic/apyrimidinic Endonuclease 1 (APE1) (AID 1705;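 note: TAMRA fluorescence gain over two minutes as APE1 cuts a quenched THF abasic duplex; % is set by controls: 0 for no effect and ±100 for the full control effect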); settings: purified APE1 endonuclease activity, fluorescence, titration; series mostly up to 57.1 µM
Summary of the method: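 Fluorogenic double-stranded THF abasic-site substrate (5'-TAMRA/3'-BHQ-2), 50 nM final. Enzyme preincubated with compound 15 min at room temperature, then substrate added. Kinetic fluorescence (ex 525/em 598 nm) read three times at 60 s intervals; activity taken as third-minus-first read difference.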

[8] = qHTS for differential inhibitors of proliferation of Plasmodium falciparum line 7G8 (AID 1815); settings: Plasmodium falciparum 7G8 proliferation inhibition; series mostly up to 28.7 µM;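 note: parasite growth measured after three days of incubation; plate controls were vehicle wells for no effect and reference inhibitor wells for full effect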
[9] = qHTS for differential inhibitors of proliferation of Plasmodium falciparum line GB4 (AID 1816); settings: Potency: Plasmodium falciparum GB4 proliferation inhibition; series mostly up to 28.7 µM;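 note: parasite growth measured after 72 h incubation; 0% = vehicle DMSO and -100% = reference inhibitor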
[10] = qHTS for differential inhibitors of proliferation of Plasmodium falciparum line 3D7 (AID 1876);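 note: parasite growth measured after three days of culture; 0% = vehicle wells and -100% = reference inhibitor wells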; settings: P. falciparum 3D7 proliferation inhibition; series mostly up to 28.7 µM
[11] = qHTS for differential inhibitors of proliferation of Plasmodium falciparum line Dd2 (AID 1882); settings: Potency: Plasmodium falciparum Dd2 proliferation inhibition; series mostly up to 28.7 µM;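 note: plate controls were DMSO vehicle for no effect and 0.29 µM artemisinin for full effect; nearly all actives have a fitted effect of over 65% in size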
Summary of the method: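 Dd2-infected erythrocytes (0.3% parasitemia, 2.5% hematocrit final) incubated with compound 72 h at 37 C, 5% CO2; lysed with saponin/Triton buffer containing SYBR Green I, incubated overnight in the dark, then read by fluorescence (485/535 nm). Normalized to 0.29 uM artemisinin and DMSO.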

[12] = qHTS for differential inhibitors of proliferation of Plasmodium falciparum line W2 (AID 1883); settings: Potency: Plasmodium falciparum W2 proliferation inhibition; series mostly up to 28.7 µM;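 note: parasites grown with compound for 72 h before lysis and staining; 0% = vehicle wells and -100% = control inhibitor wells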
[13] = qHTS for differential inhibitors of proliferation of Plasmodium falciparum line HB3 (AID 1886); settings: Potency: Plasmodium falciparum HB3 proliferation inhibition; series mostly up to 28.7 µM;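 note: parasites grown with compound for 72 h before SYBR Green readout; plate controls were vehicle for no effect and reference inhibitor for full effect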
[14] = target: ATP-dependent DNA helicase Q1 (Homo sapiens) (UniProt P46063); assay: qHTS Validation Assay for Inhibitors of RecQ-Like Dna Helicase 1 (RECQ1) (AID 2353); settings: recombinant RECQ1 helicase DNA unwinding assay; series mostly up to 25.6 µM;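 note: plate controls were DMSO vehicle for no effect and enzyme-free control for full effect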
Summary of the method: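 50 nM RECQ1T1 preincubated 15 min with compound in Tris pH 8.0 buffer with MgCl2, DTT, Tween-20 and 2.5 ug/ml poly(dI-dC); started with 200 nM TAMRA/BHQ-2 forked duplex and 2 mM ATP. Unwinding read as fluorescence (525/598 nm), two reads 2 h apart.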

[15] = Quantitative high throughput screen for delayed death inhibitors of the malarial parasite plastid, 96 hour incubation (AID 488745); settings: Plasmodium falciparum growth; series mostly up to 28.7 µM; note: % is set by controls: 0 for no effect and ±100 for the full control effect; nearly all actives have a fitted effect of over 70% in size
Summary of the method: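 Luciferase-expressing P. falciparum in erythrocytes (2% hematocrit, 0.1% parasitemia) incubated with compound for 96 h at 37 C, 5% CO2, in RPMI 1640 with 0.5% Albumax. Growth inhibition read as decreased luminescence.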

[16] = Quantitative high throughput screen for delayed death inhibitors of the malarial parasite plastid, 48 hour incubation (AID 488752); settings: Plasmodium falciparum growth; series mostly up to 28.7 µM; note: % is set by controls: 0 for no effect and ±100 for the full control effect; nearly all actives have a fitted effect of over 65% in size
Summary of the method: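 Erythrocytes infected with firefly luciferase-expressing P. falciparum (2% hematocrit, 0.1% parasitemia) cultured with compound for 48 h at 37 C, 5% CO2, in RPMI 1640/0.5% Albumax. Growth inhibition read as loss of luminescence.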

[17] = target: M-phase phosphoprotein 8 (Homo sapiens) (UniProt Q99549); assay: qHTS Validation Assay for Inhibitors for MPP8 Chromodomain Interactions with Methylated Histone Tails (AID 488949); settings: AlphaScreen MPP8 binding to H3K9me3 peptide; series mostly up to 114 µM; note: top concentration of the series differs between compounds; % is set by controls: 0 for no effect and ±100 for the full control effect; nearly all actives have a fitted effect of over 55% in size
Summary of the method: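 MPP8 (50 nM) was pre-bound to 50 nM biotinylated H3(1-18)K9me3 peptide in PBS pH 7.4 with 0.01% Tween-20. Compounds were then added for 30 min at room temperature, and complex disruption was read by AlphaScreen with streptavidin donor and nickel-chelate acceptor beads.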

[18] = target: Transient receptor potential cation channel subfamily V member 1 (Homo sapiens) (UniProt Q8NER1); assay: HTS Assay for Compounds that Act as Enhancers of the Vanilloid Receptor 1 (AID 488979); settings: TRPV1-expressing cells, enhancer of channel activity, stimulated with capsaicin at EC20; series mostly up to 41.7 µM; note: 0% is about no effect
Summary of the method: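 TRPV1 cells loaded with Fluo-8 calcium dye; compound added and Ca2+ signal (ex 480/em 520 nm) followed 3 min, then capsaicin at EC20 added and read 2 more min to detect enhancement.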

[19] = target: Thyrotropin receptor (Homo sapiens) (UniProt P16473); assay: qHTS Assay for Antagonists of the Thyroid Stimulating Hormone Receptor (AID 488980); settings: TSHR-expressing cells, cAMP antagonist read-out; series mostly up to 57.5 µM; note: 0% is about no effect
Summary of the method: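 TSHR-transfected HEK293 cells (2000/well) in HEPES-buffered HBSS with 70 uM RO 20-1724 were stimulated with 4 nM TSH (EC80, final) in the presence of compound. cAMP was measured by HTRF competition after lysis and 30 min at RT.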

[20] = target: Thyrotropin-releasing hormone receptor (Homo sapiens) (UniProt P34981); assay: qHTS for Small Molecule Agonists and Allosteric Enhancers of Human TRH Receptor: Validation Screen for Agonists (AID 493127;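 active = calcium activation more than 3 SD above the typical response in the agonist read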; note: 0% is about no effect); settings: TRH receptor agonist cell assay; at 2 µM; stronger effect = higher value
Summary of the method: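 TRHR cells loaded with fluo-8 calcium dye; FDSS kinetic fluorescence (Ex 480/Em 530) read at 1 s/cycle after 23 nL compound addition. Agonist-mode calcium response recorded before the 10 nM TRH (EC20) addition.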

[21] = Validation screen for small molecules that induce DNA re-replication in SW480 colon adenocarcinoma cells (AID 504364); settings: DNA re-replication phenotype (high-content imaging); series mostly up to 46.1 µM; note: 0% is about no effect
Summary of the method: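 SW480 cells (250/well) exposed 48 h at 37 C, 5% CO2, then Hoechst-stained 40 min. Nuclear DNA content imaged by fluorescence scanning (405 nm excitation, 500-530 nm emission); re-replication scored as increased nuclei with elevated intensity.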

Sequence of Rap guanine nucleotide exchange factor 4 (Homo sapiens) (Q8WZA2 whole entry, looked up): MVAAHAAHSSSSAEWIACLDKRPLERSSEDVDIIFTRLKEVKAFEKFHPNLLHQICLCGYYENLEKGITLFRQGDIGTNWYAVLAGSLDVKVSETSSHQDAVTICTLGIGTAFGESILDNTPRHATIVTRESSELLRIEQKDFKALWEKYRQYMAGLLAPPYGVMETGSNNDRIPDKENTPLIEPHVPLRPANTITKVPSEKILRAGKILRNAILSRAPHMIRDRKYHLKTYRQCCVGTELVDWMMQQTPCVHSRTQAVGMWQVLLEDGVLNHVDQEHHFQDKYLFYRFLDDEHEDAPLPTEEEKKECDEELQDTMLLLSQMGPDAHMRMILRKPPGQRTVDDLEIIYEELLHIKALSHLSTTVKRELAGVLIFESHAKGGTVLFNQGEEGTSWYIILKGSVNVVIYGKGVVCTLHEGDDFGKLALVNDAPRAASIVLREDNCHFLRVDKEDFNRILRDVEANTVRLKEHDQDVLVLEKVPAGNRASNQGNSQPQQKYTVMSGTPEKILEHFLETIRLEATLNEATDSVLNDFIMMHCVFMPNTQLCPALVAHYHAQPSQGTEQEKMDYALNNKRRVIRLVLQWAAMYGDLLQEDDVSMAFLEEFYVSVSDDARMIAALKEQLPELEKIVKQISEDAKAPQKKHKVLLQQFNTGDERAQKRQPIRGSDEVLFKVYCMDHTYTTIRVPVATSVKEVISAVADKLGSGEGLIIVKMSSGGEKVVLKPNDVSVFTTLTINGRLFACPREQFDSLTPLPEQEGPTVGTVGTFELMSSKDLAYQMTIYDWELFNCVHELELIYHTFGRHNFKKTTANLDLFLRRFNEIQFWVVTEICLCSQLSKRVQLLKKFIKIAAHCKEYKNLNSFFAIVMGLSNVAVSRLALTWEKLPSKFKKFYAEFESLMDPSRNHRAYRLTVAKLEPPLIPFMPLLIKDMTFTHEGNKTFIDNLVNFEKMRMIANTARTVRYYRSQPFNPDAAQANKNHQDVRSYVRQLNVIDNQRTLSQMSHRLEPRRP
Sequence of Rap guanine nucleotide exchange factor 3 (Homo sapiens) (O95398 whole entry, looked up): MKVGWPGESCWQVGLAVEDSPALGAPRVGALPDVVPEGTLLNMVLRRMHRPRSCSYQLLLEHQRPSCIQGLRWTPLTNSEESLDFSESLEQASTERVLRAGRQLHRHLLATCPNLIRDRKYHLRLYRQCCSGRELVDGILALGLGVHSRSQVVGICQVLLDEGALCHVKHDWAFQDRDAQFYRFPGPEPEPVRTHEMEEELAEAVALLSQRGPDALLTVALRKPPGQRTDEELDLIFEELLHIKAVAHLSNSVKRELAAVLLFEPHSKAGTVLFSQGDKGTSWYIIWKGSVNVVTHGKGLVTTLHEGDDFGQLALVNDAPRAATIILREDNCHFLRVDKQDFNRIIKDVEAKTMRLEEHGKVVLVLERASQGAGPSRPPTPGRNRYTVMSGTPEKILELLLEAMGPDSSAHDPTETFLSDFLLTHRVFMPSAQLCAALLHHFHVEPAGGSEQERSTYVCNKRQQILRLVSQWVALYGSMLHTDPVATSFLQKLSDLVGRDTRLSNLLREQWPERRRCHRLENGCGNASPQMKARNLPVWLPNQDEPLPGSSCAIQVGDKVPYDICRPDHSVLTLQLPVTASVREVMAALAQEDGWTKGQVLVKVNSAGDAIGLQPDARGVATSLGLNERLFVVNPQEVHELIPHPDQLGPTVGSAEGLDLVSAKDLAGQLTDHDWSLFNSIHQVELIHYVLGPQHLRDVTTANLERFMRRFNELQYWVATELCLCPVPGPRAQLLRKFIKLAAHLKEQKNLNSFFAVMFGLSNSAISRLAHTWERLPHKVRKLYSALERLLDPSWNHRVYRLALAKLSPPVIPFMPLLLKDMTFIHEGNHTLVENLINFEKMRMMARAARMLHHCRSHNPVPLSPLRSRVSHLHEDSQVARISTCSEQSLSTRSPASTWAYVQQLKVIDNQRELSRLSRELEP
Sequence of Thyrotropin-releasing hormone receptor (Homo sapiens) (P34981 whole entry, looked up): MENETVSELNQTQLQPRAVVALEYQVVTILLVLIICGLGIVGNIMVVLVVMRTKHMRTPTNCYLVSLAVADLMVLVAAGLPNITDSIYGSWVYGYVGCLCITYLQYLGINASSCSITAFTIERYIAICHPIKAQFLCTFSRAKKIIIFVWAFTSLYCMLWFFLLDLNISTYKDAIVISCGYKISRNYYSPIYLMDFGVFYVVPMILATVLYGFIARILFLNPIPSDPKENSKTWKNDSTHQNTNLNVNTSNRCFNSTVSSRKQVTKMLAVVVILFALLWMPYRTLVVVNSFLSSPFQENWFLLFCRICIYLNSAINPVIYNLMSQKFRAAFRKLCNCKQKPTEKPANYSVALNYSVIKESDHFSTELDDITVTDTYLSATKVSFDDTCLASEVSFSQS
Sequence of DNA dC->dU-editing enzyme APOBEC-3G (Homo sapiens) (Q9HC16 whole entry, looked up): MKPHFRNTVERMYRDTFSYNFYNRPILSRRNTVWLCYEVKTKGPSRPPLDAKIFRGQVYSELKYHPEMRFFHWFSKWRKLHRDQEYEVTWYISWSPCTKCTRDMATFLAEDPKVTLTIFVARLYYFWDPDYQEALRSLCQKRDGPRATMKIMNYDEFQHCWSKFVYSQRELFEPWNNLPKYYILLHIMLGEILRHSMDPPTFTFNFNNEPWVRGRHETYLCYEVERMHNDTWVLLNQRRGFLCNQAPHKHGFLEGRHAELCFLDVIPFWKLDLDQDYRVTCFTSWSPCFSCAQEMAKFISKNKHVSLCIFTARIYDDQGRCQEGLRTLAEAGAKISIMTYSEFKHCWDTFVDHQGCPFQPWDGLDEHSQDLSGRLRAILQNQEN
Sequence of Thyrotropin receptor (Homo sapiens) (P16473 whole entry, looked up): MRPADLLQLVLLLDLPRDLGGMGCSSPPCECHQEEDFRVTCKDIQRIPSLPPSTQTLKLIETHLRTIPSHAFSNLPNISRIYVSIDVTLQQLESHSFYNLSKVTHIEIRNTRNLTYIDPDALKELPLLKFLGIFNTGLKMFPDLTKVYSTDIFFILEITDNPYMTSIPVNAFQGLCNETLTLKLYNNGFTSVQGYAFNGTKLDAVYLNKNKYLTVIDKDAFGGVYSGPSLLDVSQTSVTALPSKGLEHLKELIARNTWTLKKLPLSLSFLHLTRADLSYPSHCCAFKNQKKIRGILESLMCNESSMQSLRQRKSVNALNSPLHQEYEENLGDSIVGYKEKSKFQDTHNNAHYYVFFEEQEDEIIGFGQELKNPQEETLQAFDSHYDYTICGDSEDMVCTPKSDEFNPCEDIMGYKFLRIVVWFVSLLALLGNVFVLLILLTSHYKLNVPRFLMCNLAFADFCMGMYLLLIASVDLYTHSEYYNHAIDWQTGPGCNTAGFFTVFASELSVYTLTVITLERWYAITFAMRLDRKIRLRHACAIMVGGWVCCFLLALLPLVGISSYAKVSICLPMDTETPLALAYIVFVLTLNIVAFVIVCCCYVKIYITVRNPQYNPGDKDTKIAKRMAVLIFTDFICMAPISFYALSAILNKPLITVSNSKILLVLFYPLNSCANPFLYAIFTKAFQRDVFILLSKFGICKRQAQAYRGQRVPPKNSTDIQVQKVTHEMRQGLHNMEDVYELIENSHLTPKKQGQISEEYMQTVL
Sequence of ATP-dependent DNA helicase Q1 (Homo sapiens) (P46063 whole entry, looked up): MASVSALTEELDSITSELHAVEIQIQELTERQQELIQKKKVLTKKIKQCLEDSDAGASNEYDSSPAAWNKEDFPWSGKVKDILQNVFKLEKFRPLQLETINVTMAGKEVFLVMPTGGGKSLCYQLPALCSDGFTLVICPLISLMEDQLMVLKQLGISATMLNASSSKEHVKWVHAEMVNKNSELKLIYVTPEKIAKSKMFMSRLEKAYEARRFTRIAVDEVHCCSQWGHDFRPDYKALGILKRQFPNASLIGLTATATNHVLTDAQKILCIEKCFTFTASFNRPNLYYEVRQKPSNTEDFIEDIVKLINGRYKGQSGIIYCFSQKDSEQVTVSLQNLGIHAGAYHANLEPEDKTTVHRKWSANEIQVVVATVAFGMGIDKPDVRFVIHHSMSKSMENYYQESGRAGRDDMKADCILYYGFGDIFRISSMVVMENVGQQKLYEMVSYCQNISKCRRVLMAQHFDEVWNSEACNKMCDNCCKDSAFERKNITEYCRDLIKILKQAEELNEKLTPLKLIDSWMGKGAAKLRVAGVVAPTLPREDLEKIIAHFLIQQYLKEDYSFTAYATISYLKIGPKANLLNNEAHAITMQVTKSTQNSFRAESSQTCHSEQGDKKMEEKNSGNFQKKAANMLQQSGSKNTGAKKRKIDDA
Sequence of DNA repair nuclease/redox regulator APEX1 (Homo sapiens) (P27695 whole entry, looked up): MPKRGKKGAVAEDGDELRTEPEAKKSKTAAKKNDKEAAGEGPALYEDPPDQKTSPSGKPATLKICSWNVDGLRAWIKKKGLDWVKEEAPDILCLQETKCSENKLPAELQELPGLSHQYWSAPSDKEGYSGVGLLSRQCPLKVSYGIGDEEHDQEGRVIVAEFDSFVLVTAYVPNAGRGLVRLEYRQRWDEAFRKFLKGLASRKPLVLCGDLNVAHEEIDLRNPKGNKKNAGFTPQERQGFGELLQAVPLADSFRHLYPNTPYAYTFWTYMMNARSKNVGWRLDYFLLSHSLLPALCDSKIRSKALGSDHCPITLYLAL

CN1[C@@H]2CC(OC(=O)[C@H](CO)c3ccccc3)C[C@@H]1[C@H]1O[C@H]12 (some centres not stated)
inactive: Potency [1] | Potency [2] | Potency [3] | outcome [4] | outcome [5] | Potency [6]

CCCCCCCCCCCCC/C=C/[C@@H](O)[C@@H](N)CO
inactive: Potency [7] | Potency [8] | Potency [9] | Potency [10] | Potency [11] | Potency [12] | Potency [13] | Potency [14] | Potency [15] | Potency [16] | Potency [17] | outcome [18] | outcome [19] | activation [20] 0.312% | outcome [21] | Potency [2]
